Measurements reported in PubChem BioAssay AID1053118 (Broad Institute, 2014).
Results with a measured potency or affinity are listed apart. A number with no mark means an inactive call.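 Rule for the calls: active = fitted half-maximal concentration for ATP signal loss at most twice the top valid dose; inconclusive = flat curve between -70 and -30%, or an invalid fit; inactive = flat within ±30%, wrong direction, or potency past limit.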

Assay: HepG2 cell cytotoxicity, dose response, cytotoxicity control, cherry-picks, set 5 (AID 1053118);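 note: 0% = neutral control wells and -100% = mitoxantrone positive control wells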
Details: HepG2 viability, ATP luminescence, 72 h; series mostly up to 26 µM; activity change, negative = cytotoxicity: at the top concentration

Row | SMILES | activity change, negative = cytotoxicity
1 | COc1ccccc1CNc1nc(NCc2cnc(C)cn2)c2sccc2n1 | 2.3%
2 | COc1cccc(CNC(=O)CCc2nnc3ccc(NCCCN4CCCC4=O)nn23)c1 | -20.6%
3 | COc1ccc(Cl)cc1NC(=O)CSc1nc(Nc2ccccc2)nc(N2CCOCC2)n1 | 13.1%
4 | COC(=O)C[C@@H]1CC[C@@H]2[C@H](COc3ccc(NC(=O)Cc4cccs4)cc3C(=O)N2C)O1 | -25.5% [at 23.5 µM]
5 | COc1ccc(-c2csc(CCn3nc(C)cc3C)n2)cc1OC | -11.4%
6 | CN(C)C(=O)c1ccc(-c2ccc3c(c2)[C@@H]2[C@@H](CCN2C(=O)c2ccc(F)cc2)[C@@H](CO)N3C)cc1 | -20.1%
7 | Cc1ccc(CS(=O)Cc2ccc(C(=O)NC3CCCC(C)C3C)o2)cc1 (stereo unspecified) | -8.58%
8 | CC(=O)Nc1cccc(-c2ccnc3c2CC(C)(C(=O)Nc2cccc(C(F)(F)F)c2)O3)c1 (stereo unspecified) | -9.23%
9 | CC(C)(C)c1cc(Cl)c(O)c(NC(=S)NC(=O)c2cccnc2)c1 | -3.76%
10 | CCCc1cc(C(=O)OC)c(NC(=O)CCC(=O)O)s1 | -20.8%
11 | COC(=O)C[C@@H]1CC[C@@H]2[C@@H](COc3ccc(NC(=O)Cc4cccs4)cc3C(=O)N2C)O1 | 5.87%
12 | N#Cc1ccc(-c2ccc3c(c2)[C@@H]2[C@@H](CCN2S(=O)(=O)c2cccc(F)c2)[C@H](CO)N3)cc1 | -14.6%
13 | C[C@H](CO)N1C[C@H](C)[C@@H](CN(C)C(=O)c2cccc(F)c2)Oc2ncc(-c3ccccc3)cc2C1=O | -14.7%
14 | C[C@@H]1CN([C@@H](C)CO)C(=O)c2cc(NC(=O)CCCN(C)C)ccc2O[C@H]1CN(C)Cc1ccc(-c2ccccc2)cc1 | -13.7%
15 | COCC(=O)Nc1ccc2c(c1)C(=O)N(C)[C@H]1CC[C@@H](CC(=O)NCc3ccccc3Cl)O[C@H]1CO2 | -14%
16 | CS(=O)(=O)N1CCN(c2ccc(NC(=O)c3ccc([N+](=O)[O-])o3)cc2)CC1 | -28.3%
17 | C[C@H](CO)N1C[C@H](C)[C@@H](CN(C)Cc2ccc(-c3ccccc3)cc2)Oc2ccc(NC(=O)C3CCCCC3)cc2C1=O | -13.4%
18 | Cc1cccc(NC(=O)c2ccc(S(=O)(=O)N3CCCCC3)cc2)n1 | 20.9%

Row | SMILES | activity change, negative = cytotoxicity
19 | N#Cc1ccc(-c2ccc3c(c2)[C@@H]2[C@@H](CCN2S(=O)(=O)c2ccccc2F)[C@H](CO)N3)cc1 | 1.1%
20 | CO[C@H]1CN(C)C(=O)c2cc(NC(=O)Nc3ccc(Cl)c(Cl)c3)ccc2OC[C@@H](C)NC[C@H]1C | -17.3%
21 | CCN1CCN(C(c2ccccc2)c2nnnn2Cc2ccccc2)CC1 (stereo unspecified) | -27.1%
22 | CO[C@H]1CN(C)C(=O)c2cc(NC(=O)Nc3cc(Cl)cc(Cl)c3)ccc2OC[C@@H](C)NC[C@@H]1C | -10.7%
23 | CN1c2ccc(-c3ccccc3)cc2[C@@H]2[C@@H](CCN2C(=O)CN2CCOCC2)[C@H]1CO | 8.94% [at 23.5 µM]
24 | C[C@H]1CN([C@@H](C)CO)C(=O)c2cc(-c3ccccc3)cnc2O[C@@H]1CN(C)C(=O)c1cccc(F)c1 | -10.7%
25 | C[C@H]1CN([C@@H](C)CO)C(=O)c2cc(NC(=O)CCCN(C)C)ccc2O[C@@H]1CN(C)Cc1ccc(-c2ccccc2)cc1 | -11.7%
26 | C[C@H](O)C#Cc1ccc2c(c1)O[C@H](CN(C)C)[C@H](C)CN([C@@H](C)CO)S2(=O)=O | -0.213%
27 | CC1CN(C(=O)c2cc3c(=O)n4ccccc4nc3n2C)CC(C)O1 (stereo unspecified) | -14.4%
28 | CCOC(=O)c1cnc(SCc2nc(N)nc(Nc3ccc(OC)cc3)n2)nc1N | 22.1%
29 | COc1ccc(CN(C2CCCC2)S(=O)(=O)c2ccc(-n3cnnn3)cc2)cc1OC | 0.181%
30 | COc1cccc(CN2CCN(C(=O)c3ccc(-c4ccccc4)cc3)CC2)c1OC | 1.6%
31 | CCC(C)(C)NC(=O)C(OC(=O)c1ccco1)c1ccccc1OC (stereo unspecified) | -12.4%
32 | O=S(=O)(c1cccc(F)c1)N1CC[C@H]2[C@H](CO)Nc3ccc(-c4cccc(F)c4)cc3[C@H]21 | -7.37%
33 | S=C(NCC1CCCO1)Nc1ccc(Cl)cc1Cl (stereo unspecified) | 3.84%
34 | CCOC(=O)C1=C(C)Nc2nc3ccccc3n2C1c1ccncc1 (stereo unspecified) | -13%
35 | CO[C@H]1CN(C)C(=O)c2cc(NC(=O)Nc3ccc(Cl)c(Cl)c3)ccc2OC[C@@H](C)NC[C@@H]1C | -26.6%
36 | N#C[C@H]1[C@H](c2ccccc2C2=CCCCC2)[C@H](CO)N1S(=O)(=O)c1ccccc1 | -13.5%
